The values that follow come from PubChem BioAssay (NCATS).

Inconclusive results are not listed. Where a call stands in place of a potency, no number is given. Active and inactive are the calls of the source. The call rests on the fitted dose curve; in most records, active means well fitted curve in the direction sought with a large enough effect; inconclusive means small, poorly fitted or top-dose-only effect, or another doubt; inactive means no such curve, though single readings can be large; an effect the other way counts as inactive or inconclusive.

Experiment [1] has as its target Cytochrome P450 2C19 (Homo sapiens) (UniProt P33261). The experiment in a line: qHTS Assay for Inhibitors and Substrates of Cytochrome P450 2C19 (AID 899). Further: nearly all actives have a fitted effect of over 60% in size. Further: potency means the concentration at half of the fitted maximal effect. The method in brief: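 In 50mM KPO4, the reaction held 5nM enzyme and KM-level (10uM) Luciferin-H EGE; it ran 60 min at 37C after NADPH regeneration and a 10 min compound preincubation. Luminescence values were scaled to 57uM ketoconazole as complete inhibition.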

For experiment [2], the target named is Cytochrome P450 3A4 (Homo sapiens) (UniProt P08684). Nature of the experiment: qHTS Assay for Activators of Cytochrome P450 3A4 (AID 885). Further: nearly all actives have a fitted effect of over 65% in size. The essentials: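 CYP3A4 activity: Luciferin-PPXE O-dealkylation, 25uM substrate, 200mM KPO4, RT throughout. Read-out is luciferase luminescence; higher values reflect activation.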
Sequence of Cytochrome P450 3A4 (Homo sapiens) (P08684 whole entry, looked up): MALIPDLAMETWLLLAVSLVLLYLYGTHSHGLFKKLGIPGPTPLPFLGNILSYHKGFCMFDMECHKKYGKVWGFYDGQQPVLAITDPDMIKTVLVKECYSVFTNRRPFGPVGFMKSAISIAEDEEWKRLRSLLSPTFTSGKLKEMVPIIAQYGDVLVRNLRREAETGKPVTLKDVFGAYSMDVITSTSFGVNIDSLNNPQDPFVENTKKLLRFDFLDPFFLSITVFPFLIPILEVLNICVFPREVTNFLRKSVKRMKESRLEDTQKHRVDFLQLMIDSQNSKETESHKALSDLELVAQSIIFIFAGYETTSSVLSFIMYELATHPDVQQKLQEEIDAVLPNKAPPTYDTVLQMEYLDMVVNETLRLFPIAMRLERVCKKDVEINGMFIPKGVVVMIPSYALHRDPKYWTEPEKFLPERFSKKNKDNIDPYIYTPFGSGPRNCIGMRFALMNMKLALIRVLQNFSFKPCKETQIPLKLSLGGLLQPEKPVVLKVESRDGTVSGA
For experiment [3] the target is unchanged. Nature of the experiment: qHTS Assay for Inhibitors and Substrates of Cytochrome P450 3A4 (AID 884). Further: series mostly up to about 57 µM; nearly all actives have a fitted effect of over 50% in size. The essentials: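 Luminescent readout of luciferin produced by CYP3A4 (20 nM) dealkylation of Luciferin-PPXE, 25 uM (its KM). NADPH-driven reaction ran 60 min at RT after 10 min compound preincubation; data scaled to 57 uM ketoconazole as 100% inhibition.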

Experiment [4] deals with Cytochrome P450 2D6 (Homo sapiens) (UniProt P10635). The experiment in a line: qHTS Assay for Inhibitors and Substrates of Cytochrome P450 2D6 (AID 891). Further: potency means the concentration at half of the fitted maximal effect; nearly all actives have a fitted effect of over 60% in size. The essentials: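 Luminescent read-out of luciferin formed by 5 nM human CYP2D6 demethylating 30 uM Luciferin-ME EGE (Km level) over 60 min at room temperature after NADPH regeneration addition. Data normalized to full inhibition by 1.43 uM quinidine.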
Sequence of Cytochrome P450 2D6 (Homo sapiens) (P10635 whole entry, looked up): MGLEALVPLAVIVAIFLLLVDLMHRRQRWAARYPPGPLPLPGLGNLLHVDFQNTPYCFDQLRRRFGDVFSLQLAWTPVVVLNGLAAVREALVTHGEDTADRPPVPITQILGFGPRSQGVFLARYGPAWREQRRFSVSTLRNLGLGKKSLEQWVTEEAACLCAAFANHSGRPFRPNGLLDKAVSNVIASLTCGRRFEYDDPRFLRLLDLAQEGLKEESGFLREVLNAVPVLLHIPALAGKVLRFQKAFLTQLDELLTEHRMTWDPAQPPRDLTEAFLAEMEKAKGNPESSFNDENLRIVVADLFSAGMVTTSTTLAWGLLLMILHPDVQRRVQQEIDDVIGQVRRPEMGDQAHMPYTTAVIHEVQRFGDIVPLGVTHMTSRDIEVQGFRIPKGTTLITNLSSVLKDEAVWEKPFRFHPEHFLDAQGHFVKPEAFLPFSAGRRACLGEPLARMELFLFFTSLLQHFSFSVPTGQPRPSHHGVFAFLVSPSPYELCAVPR

Sequence of Cytochrome P450 2C19 (Homo sapiens) (P33261 whole entry, looked up): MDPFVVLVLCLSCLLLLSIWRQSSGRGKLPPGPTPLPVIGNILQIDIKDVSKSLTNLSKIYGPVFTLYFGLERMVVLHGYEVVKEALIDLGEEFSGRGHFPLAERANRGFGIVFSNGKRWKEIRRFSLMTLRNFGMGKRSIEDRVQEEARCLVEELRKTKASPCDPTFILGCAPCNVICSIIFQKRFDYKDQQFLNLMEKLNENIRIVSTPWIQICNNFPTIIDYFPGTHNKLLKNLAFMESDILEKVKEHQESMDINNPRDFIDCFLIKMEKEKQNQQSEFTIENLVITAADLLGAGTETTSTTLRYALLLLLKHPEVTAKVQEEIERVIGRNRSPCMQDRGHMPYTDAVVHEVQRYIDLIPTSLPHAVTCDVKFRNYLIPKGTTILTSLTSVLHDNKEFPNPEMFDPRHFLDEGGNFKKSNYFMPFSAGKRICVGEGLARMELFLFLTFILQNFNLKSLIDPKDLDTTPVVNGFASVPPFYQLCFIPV

For `CCc1cccc(CC)c1NC(=O)CN(CC(=O)O)CC(=O)O`, the Potency entry in experiment [1] was “inactive”.
Take `C=CCSCC1Nc2cc(Cl)c(S(N)(=O)=O)cc2S(=O)(=O)N1` (stereo not given): the compound was called inactive in experiment [2].
On to `Cc1[nH]c(C)c(Cl)c(=O)c1Cl`, for which the compound was classed as inactive in experiment [3].
Turning to `CC(=O)SC[C@@H](Cc1ccccc1)C(=O)NCC(=O)OCc1ccccc1`, the Potency in experiment [4] is 316 nM (active); in experiment [1], 126 nM (active).
Take `O=C(O)c1ccccc1OP(=O)(O)O`: the outcome in experiment [3] was inactive.
Regarding `Cc1cccc(C(=O)O)c1O`, the call in experiment [3] was inactive.
For the compound `O=C(O)c1ccccc1C(=O)Nc1ccc(S(=O)(=O)Nc2nccs2)cc1`, the result in experiment [3] and in experiment [2] was inactive.
`CC[N+](C)(CC)CCOC(=O)C1c2ccccc2Oc2ccccc21`: the Potency in experiment [4] was 3980 nM (active).
